# Assay results from the supplement of paper PMC8728848.
# The sample as a whole holds a higher share of the strongest signals than the screen did.
# B1: Gal 10 (Homo sapiens), Q05315 (protein)
# chain: MSLLPVPYTEAASLSTGSTVTIKGRPLVCFLNEPYLQVDFHTEMKEESDIVFHFQVCFGRRVVMNSREYGAWKQQVESKNMPFQDGQEFELSISVLPDKYQVMVNGQSSYTFDHRIKPEAVKMVQVWRDISLTKFNVSYLKR
# Key:
# Test in all cases: glycan array binding signal (z-score within array); higher = stronger binding
# Conditions in all cases: glycan notation: IUPAC condensed, linker removed
# [1] = molecular target: Fuc(a1-2)Gal(b1-3)[Fuc(a1-4)]GlcNAc(b1-2)Man(a1-3)[Fuc(a1-2)Gal(b1-3)[Fuc(a1-4)]GlcNAc(b1-2)Man(a1-3)]Man(b1-4)GlcNAc(b1-4)GlcNAc
# In short: (§1)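 Glycan array data were curated from 3228 arrays in the Consortium for Functional Glycomics database and kept only where the protein sequence was available. Glycan names were converted to IUPAC-condensed notation, and columns mapping to the same glycan were averaged. The binding signal is a within-array Z-score, averaged across arrays of the same protein sequence at different concentrations or buffers and across linkers. Negative Z-scores can be read as non-binding.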
# [2] = molecular target: Fuc(a1-2)Gal(b1-3)[Fuc(a1-4)]GlcNAc(b1-2)Man(a1-6)[Fuc(a1-2)Gal(b1-3)[Fuc(a1-4)]GlcNAc(b1-2)Man(a1-3)]Man(b1-4)GlcNAc(b1-4)[Fuc(a1-6)]GlcNAc
# In short: as §1
# [3] = molecular target: Fuc(a1-2)Gal(b1-4)GlcNAc(b1-3)Gal(b1-4)GlcNAc(b1-3)Gal(b1-4)GlcNAc
# In short: as §1
# [4] = molecular target: Fuc(a1-2)Gal(b1-4)[Fuc(a1-3)]GlcNAc(b1-2)Man(a1-3)[Fuc(a1-2)Gal(b1-4)[Fuc(a1-3)]GlcNAc(b1-2)Man(a1-6)]Man(b1-4)GlcNAc(b1-4)[Fuc(a1-6)]GlcNAc
# In short: as §1
# [5] = molecular target: Fuc(a1-2)Gal(b1-4)[Fuc(a1-3)]GlcNAc(b1-3)Gal(b1-4)[Fuc(a1-3)]GlcNAc
# In short: as §1
# [6] = molecular target: Fuc(a1-2)Gal(b1-4)[Fuc(a1-3)]GlcNAc(b1-3)GalNAc
# In short: as §1
# [7] = molecular target: Fuc(a1-2)Gal6S(b1-3)GlcNAc6S
# In short: as §1
# [8] = molecular target: Fuc(a1-2)[Gal(a1-3)]Gal(b1-4)GlcNAc(b1-3)GalNAc
# In short: as §1
# [9] = molecular target: Fuc(a1-2)[Gal(a1-3)]Gal(b1-4)GlcNAc(b1-6)GalNAc
# In short: as §1
# [10] = molecular target: Fuc(a1-2)[GalNAc(a1-3)]Gal(b1-3)GlcNAc(b1-3)GalNAc
# In short: as §1
# [11] = molecular target: Fuc(a1-2)[GalNAc(a1-3)]Gal(b1-4)GlcNAc(b1-3)Gal(b1-4)GlcNAc
# In short: as §1
# [12] = molecular target: Fuc(a1-2)[GalNAc(a1-3)]Gal(b1-4)GlcNAc(b1-3)[Fuc(a1-2)[GalNAc(a1-3)]Gal(b1-4)GlcNAc(b1-6)]GalNAc
# In short: as §1
# Fuc(b1-3)GlcNAc = molecular target: Fuc(b1-3)GlcNAc
# In short: as §1
# Gal(a1-3)Gal(b1-3)GlcNAc = molecular target: Gal(a1-3)Gal(b1-3)GlcNAc
# In short: as §1
# [13] = molecular target: Gal(a1-3)Gal(b1-3)[Fuc(a1-4)]GlcNAc(b1-2)Man(a1-3)[Gal(a1-3)Gal(b1-3)[Fuc(a1-4)]GlcNAc(b1-2)Man(a1-6)]Man(b1-4)GlcNAc(b1-4)GlcNAc
# In short: as §1
# Gal(a1-3)Gal(b1-4)GlcNAc = molecular target: Gal(a1-3)Gal(b1-4)GlcNAc
# In short: as §1
# [14] = molecular target: Gal(a1-4)Gal(b1-4)GlcNAc(b1-3)Gal(b1-4)Glc
# In short: as §1
# [15] = molecular target: Gal(b1-3)Gal(b1-4)GlcNAc(b1-2)Man(a1-3)[Gal(b1-3)Gal(b1-4)GlcNAc(b1-2)Man(a1-6)]Man(b1-4)GlcNAc(b1-4)GlcNAc
# In short: as §1
# Gal(b1-3)GalNAc = molecular target: Gal(b1-3)GalNAc
# In short: as §1
# [16] = molecular target: Gal(b1-3)GalNAc(b1-3)Gal(a1-4)Gal(b1-4)Glc
# In short: as §1
# Gal(b1-4)Glc6S = molecular target: Gal(b1-4)Glc6S
# In short: as §1
# [17] = molecular target: Gal(b1-4)GlcNAc(b1-2)[Gal(b1-4)GlcNAc(b1-4)]Man(a1-3)[GlcNAc(b1-4)][Gal(b1-4)GlcNAc(b1-2)Man(a1-6)]Man(b1-4)GlcNAc(b1-4)GlcNAc
# In short: as §1
# [18] = molecular target: Gal(b1-4)GlcNAc(b1-3)Gal(b1-4)GlcNAc(b1-2)[Gal(b1-4)GlcNAc(b1-3)Gal(b1-4)GlcNAc(b1-6)]Man(a1-6)[Gal(b1-4)GlcNAc(b1-3)Gal(b1-4)GlcNAc(b1-2)Man(a1-3)]Man(b1-4)GlcNAc(b1-4)[Fuc(a1-6)]GlcNAc
# In short: as §1
# [19] = molecular target: Gal(b1-4)GlcNAc(b1-3)Gal(b1-4)GlcNAc(b1-3)Gal(b1-4)GlcNAc(b1-2)[Gal(b1-4)GlcNAc(b1-3)Gal(b1-4)GlcNAc(b1-3)Gal(b1-4)GlcNAc(b1-6)]Man(a1-6)[Gal(b1-4)GlcNAc(b1-3)Gal(b1-4)GlcNAc(b1-3)Gal(b1-4)GlcNAc(b1-2)Man(a1-3)]Man(b1-4)GlcNAc(b1-4)[Fuc(a1-6)]GlcNAc
# In short: as §1
# [20] = molecular target: Gal(b1-4)GlcNAc(b1-3)Gal(b1-4)GlcNAc(b1-3)Gal(b1-4)GlcNAc(b1-3)Gal(b1-4)GlcNAc(b1-3)Gal(b1-4)GlcNAc(b1-2)Man(a1-3)[Gal(b1-4)GlcNAc(b1-3)Gal(b1-4)GlcNAc(b1-3)Gal(b1-4)GlcNAc(b1-3)Gal(b1-4)GlcNAc(b1-3)Gal(b1-4)GlcNAc(b1-2)Man(a1-6)]Man(b1-4)GlcNAc(b1-4)GlcNAc
# In short: as §1
# [21] = molecular target: Gal(b1-4)GlcNAc(b1-3)Gal(b1-4)GlcNAc(b1-6)[Gal(b1-3)]GalNAc
# In short: as §1
# Gal3S(b1-3)GalNAc = molecular target: Gal3S(b1-3)GalNAc
# In short: as §1
# Gal3S(b1-4)Glc6S = molecular target: Gal3S(b1-4)Glc6S
# In short: as §1
# [22] = molecular target: Gal3S(b1-4)[Fuc(a1-3)]GlcNAc
# In short: as §1
# Gal4S(b1-4)GlcNAc = molecular target: Gal4S(b1-4)GlcNAc
# In short: as §1
binder,measurement,setting,value
B1,glycan array binding signal (z-score),[1],0.078
same,glycan array binding signal (z-score),[2],0.81
same,glycan array binding signal (z-score),[3],-0.692
same,glycan array binding signal (z-score),[4],-0.642
same,glycan array binding signal (z-score),[5],-1.35
same,glycan array binding signal (z-score),[6],2.13
same,glycan array binding signal (z-score),[7],0.571
same,glycan array binding signal (z-score),[8],-0.339
same,glycan array binding signal (z-score),[9],1.28
same,glycan array binding signal (z-score),[10],0.64
same,glycan array binding signal (z-score),[11],-0.116
same,glycan array binding signal (z-score),[12],3.88
same,glycan array binding signal (z-score),Fuc(b1-3)GlcNAc,0.585
same,glycan array binding signal (z-score),Gal(a1-3)Gal(b1-3)GlcNAc,-0.317
same,glycan array binding signal (z-score),[13],0.703
same,glycan array binding signal (z-score),Gal(a1-3)Gal(b1-4)GlcNAc,0.105
same,glycan array binding signal (z-score),[14],-0.109
same,glycan array binding signal (z-score),[15],-0.754
same,glycan array binding signal (z-score),Gal(b1-3)GalNAc,0.117
same,glycan array binding signal (z-score),[16],-0.196
same,glycan array binding signal (z-score),Gal(b1-4)Glc6S,-0.347
same,glycan array binding signal (z-score),[17],-0.708
same,glycan array binding signal (z-score),[18],2.23
same,glycan array binding signal (z-score),[19],5.64
same,glycan array binding signal (z-score),[20],3.23
same,glycan array binding signal (z-score),[21],3.3
same,glycan array binding signal (z-score),Gal3S(b1-3)GalNAc,-0.157
same,glycan array binding signal (z-score),Gal3S(b1-4)Glc6S,0.08
same,glycan array binding signal (z-score),[22],-0.495
same,glycan array binding signal (z-score),Gal4S(b1-4)GlcNAc,-0.269
